Results: PubChem BioAssay
Calls of active or inactive are those of the source. Unless noted, the rule behind the calls is not given here.

Columns and labels:
[1] = circadian clock period modulators, cell-based, LOPAC library, luminescence reporter (AID 2774); conditions: circadian reporter cells, at 7 µM, actives lie on both sides;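 note: values are relative to mean of DMSO wells on each plate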
[2] = system: Hepatitis C virus NS3 helicase; test: HCV NS3 helicase inhibitors, primary screen, biochemical, fluorescence polarization, LOPAC1280 library (AID 687035; in the data active = inhibition above about 37%); conditions: Purified HCV NS3 helicase, Cy5-dT15 ssDNA binding fluorescence polarization; stronger effect = higher value; concentration not given here
[3] = Cy5 fluorescence quenching or enhancement artefacts, artefact control for HCV NS3 helicase inhibitor project, biochemical, LOPAC1280 (AID 687037); conditions: Cy5-DNA-NS3h complex fluorescence interference counterscreen
[4] = sensitizers of A549 cells to miR-34 induction, primary screen, imaging, A549 dox-inducible miR-34, nuclei and caspase counts (AID 1347080;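 active = compounds whose cell count with miR-34 switched on is under 0.7 times the count with it off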); conditions: A549 miR-34 inducible, Hoechst nuclei count, 48 h
[5] = viability rescue of complex I mutant cybrids, primary screen, cell-based, galactose medium, ATP luminescence (AID 1645843;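 active = z-score of at least 1.8 in each of two replicates, scored against plate mean and spread of sample wells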;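 note: positive z means more ATP and so rescue of galactose-driven cybrid death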); conditions: complex I mutant cybrid cells, 72 h, stronger effect = higher value
[6] = hESC survival regulators, cell-based (AID 493140); conditions: human embryonic stem cell survival screen; stronger effect = higher value;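 note: cells exposed to compounds for four days before counting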
[7] = liver-stage malaria parasite growth inhibition, primary screen, cell-based, HepG2, luciferase luminescence, HepG2 viability (AID 624349; in the data active = parasite load remaining mostly below about 12%, no sharp cut-off; inactive = mostly above about 10%;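 note: 100% = mean of DMSO negative control wells on the same plate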); conditions: P. berghei liver stage in HepG2, luciferase luminescence, concentration not given here; parasite load remaining: stronger effect = lower value; viability: measured here: HepG2 viability without parasites
[8] = stronger effect = lower value, cell number ratio, induced over uninduced
[9] = measured here: relative caspase fold change +Dox/-Dox
[10] = measured here: total cells with miR-34 induction, stronger effect = lower value
[11] = measured here: total cells without miR-34 induction

Row | SMILES | period change [1] | inhibition [2] | fluorescence ratio (interference) [3] | fold change [4, 8] | fold change [4, 9] | cell count [4, 10] | cell count [4, 11] | z-score [5] | survival [6] | parasite load remaining [7] | viability [7]
1 | NCCC1CCCC(CCN)N1 (stereo not given) | 0.21 h (inactive) | -7% (inactive) | 0.9 (inactive) | 1.09 (inactive) | 1.24 | 10800 | 9840 | 0.405 (inactive) | – | – | –
2 | COc1c2c(nc3ccccc13)OC(C(C)(O)CO)C2 (stereo not given) | 0.065 h (inactive) | – | – | 0.919 (inactive) | 0.535 | 8340 | 9080 | – | 14.3 (inactive) | 78.4% (inactive) | 73.1%
3 | NC(C(=O)NC1C(=O)N2C(C(=O)O)=C(Cl)CSC12)c1ccccc1 (stereo not given) | – | – | – | 1.39 (inactive) | 0.686 | 9470 | 6800 | 0.295 (inactive) | – | – | –
4 | NC(=S)c1ccc[n+]([C@@H]2O[C@@H](COP(=O)([O-])OP(=O)(O)OC[C@H]3O[C@@H](n4cnc5c(N)ncnc54)C(OP(=O)(O)O)[C@H]3O)C(O)C2O)c1 (stereo not given in full) | 0.055 h (inactive) | -5% (inactive) | 1 (inactive) | 0.943 (inactive) | 1.17 | 10100 | 10700 | 0.57 (inactive) | – | – | –
5 | N#C/C(=C\c1ccc(O)c(O)c1)C(=O)NCCCNC(=O)/C(C#N)=C/c1ccc(O)c(O)c1 | -0.285 h (inactive) | 37% (active) | 1 (inactive) | 0.987 (inactive) | 1.18 | 9720 | 9850 | -0.275 (inactive) | – | – | –
6 | CC[C@@H]1Cc2cc(O)ccc2C2=C1c1ccc(O)cc1C[C@H]2CC | -0.02 h (inactive) | 0% (inactive) | 1 (inactive) | 1.3 (inactive) | 0.93 | 4580 | 3520 | -0.765 (inactive) | – | – | –
